According to PubChem BioAssay AID1159580 (chemical genetic matrix, 2015):
In all, about 5,500 compounds went through this assay and about 2,000 (36%) were called active. About 18% were inconclusive and are not listed. No stated cut-off is given here; in the data, active means normalized growth mostly below about 0.91 (no sharp cut-off); inconclusive means no clear call, values can overlap the other calls; inactive means mostly above about 0.92. The list shows a part of the results.

Assay: chemical genetic growth profiling, strain panel (AID 1159580);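 further: tested at 20 µM; growth read once vehicle control cultures reached saturation at 30 °C; 1 = growth at the plate median or of vehicle wells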
Details: S. cerevisiae deletion strains, growth OD
[1] = locus YAL040C, strain CLN3, stronger effect = lower value
[2] = locus YCL061C, strain MRC1 (second series), stronger effect = lower value
[3] = locus YDR363W, strain ESC2, stronger effect = lower value
[4] = locus YER002W, strain NOP16, stronger effect = lower value
[5] = locus YGR229C, strain SMI1, stronger effect = lower value
[6] = locus YNL175C, strain NOP13, stronger effect = lower value
[7] = locus YNL197C, strain WHI3, stronger effect = lower value
[8] = locus YNL224C, strain SQS1, stronger effect = lower value
[9] = locus YOR083W, strain WHI5 (second series), stronger effect = lower value

Measured: normalized growth

O=C(O)CC[C@@H](C(=O)O)N1C(=O)c2ccccc2C1=O
inactive: [1] 0.987 | [2] 1.01 | locus YDR150W, strain NUM1, stronger effect = lower value 1 | [3] 0.987 | [4] 0.975 | [5] 1 | [6] 0.973 | [7] 0.976 | [8] 0.991 | [9] 1.06

CC(C(=O)O)c1ccc(CC2CCCC2=O)cc1 (stereo not drawn)
inactive: locus YAL013W, strain DEP1, stronger effect = lower value 0.985 | [1] 0.995 | [2] 1 | [3] 1 | [4] 0.988 | locus YGR078C, strain PAC10, stronger effect = lower value 1.02 | [5] 1.01 | locus YJR075W, strain HOC1, stronger effect = lower value 1.01 | locus YMR263W, strain SAP30, stronger effect = lower value 1 | locus YMR307W, strain GAS1, stronger effect = lower value 0.999 | locus YNL128W, strain TEP1, stronger effect = lower value 0.976 | [6] 1.01 | [7] 1.02 | [8] 0.979 | locus YNL322C, strain KRE1, stronger effect = lower value 1.01 | [9] 0.981 | locus YPL055C, strain LGE1, stronger effect = lower value 0.974 | locus YPL241C, strain CIN2, stronger effect = lower value 1.01
